Data reported in PubChem BioAssay (Tox21).
Inconclusive results are not listed. Where a call stands in place of a potency, no number is given. The source made the active and inactive calls. Calls come from the whole dose curve; as a rule, active = well fitted cell-killing curve with a large enough effect in the repeat runs; inconclusive = weak or mixed curves, or effect the other way; inactive = flat fitted curve, though single readings scatter.

Assay: Human pregnane X receptor (PXR) small molecule agonists, qHTS cell viability counter screen (AID 1346977); note: nearly all actives have a fitted effect of over 50% in size
Conditions: PXR-Luc HepG2 viability, CellTiter-Fluor, 24 h; series mostly up to 92.4 µM
Excerpt: U.S. Tox21 Program National Center for Advancing Translational Sciences [NCATS] NIH Chemical Genomics Center [NCGC] U.S. Environmental Protection Agency [EPA] National Institutes of Environmental Health Sciences [NIEHS] National Toxicology Program [NTP] U.S. Food and Drug Administration [FDA] Tox21 Assay Overview: The human pregnane X receptor (hPXR) regulates the expression of several drug metabolizing enzymes and induction of these proteins is a major mechanism for developing drug resistance in cancer. One such key enzyme catalyzing the drug metabolism is cytochrome P450 3A4 (CYP3A4). Changes in CYP3A4 expression affect drug metabolism, thereby reducing the therapeutic efficacy and altering toxicological response to a drug and which finally causes adverse drug interaction. To screen Tox21 libraries for compounds that activate hPXR-mediated CYP3A4 gene expression, PXR-Luc HepG2 cells were used. Also cytotoxicity of the compounds was tested in parallel by measuring the cell viability using CellTiter-Fluor assay system in the same wells.
Tox21 Assay Protocol Summary: PXR-Luc HepG2 cells were dispensed at 2,000 per well in 5uL of assay medium containing 5% charcoal-stripped FBS into white solid bottom 1536-well plates (Corning Life Sciences, Corning, NY) using a Multidrop Combi (Thermo Scientific, Waltham, MA) dispenser. The assay plates were incubated at 37 C and 5% CO2 for 5hr, and then 23nL of compounds dissolved in DMSO and positive control were transferred using a Pintool station (Wako, San Diego, CA). The assay plates were incubated at 37C and 5% CO2 for 24hr. For cytotoxicity read, after 23hr incubation at 37C, 1uL CellTiter-Fluor reagent (Promega Corporation, Madison, WI) was added to each well of the assay plates using Flying Reagent Dispenser (FRD, Aurora Discovery, San Diego, CA). After 1hr incubation at 37C and 5% CO2, the fluorescence signal was quantified using a ViewLux plate reader (PerkinElmer, Shelton, CT).
Potency is the fitted concentration of half-maximal effect.

Row | SMILES | Potency | activity change, negative = cytotoxicity
1 | O=c1[nH]cccc1O | inactive | –
2 | CC(C)=NNC(N)=S | inactive | –
3 | COc1cccc(-c2ccc(/C=C\CN3CCCCCC3)cc2Cl)c1 | 48.3 µM (active) | –
4 | CC(C)(C)c1cc(CCC(=O)OCCSCCOC(=O)CCc2cc(C(C)(C)C)c(O)c(C(C)(C)C)c2)cc(C(C)(C)C)c1O | inactive | –
5 | Cc1cccc(C)c1C | inactive | –
6 | Cc1ccc2sc3cccc(C)c3c2c1 | inactive | –
7 | CCc1c(C)cc(N)c(CC)c1N | inactive | –
8 | CC(C)C(=O)C(C)C | inactive | –
9 | O=C(Nc1ccc([N+](=O)[O-])cc1)Nc1ccc([N+](=O)[O-])cc1 (tested in a mixture with another compound) | inactive | –
10 | CC(c1cc(C(C)(C)C)cc(C(C)(C)C)c1O)c1cc(C(C)(C)C)cc(C(C)(C)C)c1O | inactive | –
11 | O=C(CCN1CCC(c2ccccc2)C1)c1ccc2c(c1)OCCO2 (stereo not given) | 23.7 µM (active) | –
12 | Nc1cccnc1N | inactive | –
13 | O=C(Nc1ccccc1)c1cc(Cl)ccc1O | 12.2 µM (active) | –
14 | CCC(O)CO (stereo not given) | inactive | –
15 | CCN(CC)c1ccc2c(c1)Oc1cc(N(CC)CC)ccc1C21OC(=O)c2ccccc21 | 4.22 µM (active) | –
16 | N#CCCOCCC#N | inactive | –
17 | CCN(CC)c1ccc(C=O)cc1 | inactive | –
18 | CCOC(=O)[C@H](C)O | inactive | –
19 | CC/C=C(\C)C=O | inactive | –
20 | NCc1ccco1 | inactive | –

Row | SMILES | Potency | activity change, negative = cytotoxicity
21 | Cc1c[nH]c(=O)[nH]c1=O | inactive | –
22 | N#Cc1nc(Cl)c(Cl)c(Cl)c1Cl | 48.6 µM (active) | –
23 | CN(C)CCOc1ccc(/C(=C(/CCCl)c2ccccc2)c2ccccc2)cc1 | 22.8 µM (active) | –
24 | COc1ccc(OC)c(N=Nc2c(O)ccc3ccccc23)c1 | 10.9 µM (active) | –
25 | O=C1OC2(c3ccccc31)c1ccc(O)c(Br)c1Oc1c2ccc(O)c1Br | inactive | –
26 | O=[N+]([O-])c1ccc(CO)cc1 | inactive | –
27 | CCCCCCCCCCCCCCCCCCNC(=O)OC1CCN(C(=O)OC[C@H](COC(=O)N(Cc2cccc[n+]2CC)C(=O)c2ccccc2OC)OC)CC1 | 26.6 µM (active) | –
28 | CCCCNc1ccc(NCCCC)c2c1C(=O)c1ccccc1C2=O | – | -9.38% [at 19 µM] (inactive)
29 | CCC(C)(C)c1ccc(CC(C)CN2C[C@@H](C)O[C@@H](C)C2)cc1 (stereo not given in full) | inactive | –
30 | CCOc1nc(F)cc2nc(S(=O)(=O)Nc3c(Cl)cccc3C(=O)OC)nn12 | inactive | –
31 | CCN(CCC#N)c1ccc(N=Nc2ccc([N+](=O)[O-])cc2)cc1 | inactive | –
32 | CCN(CC)c1ccc(C=O)c(O)c1 | inactive | –
33 | O=C1CCCCCCCCCCCCCC1 | inactive | –
34 | C=Cc1ccncc1 | inactive | –
35 | CC1=CC[C@@H](C(C)(C)O)CC1 | inactive | –
36 | Oc1ccc2c(c1)CCC2 | inactive | –
37 | Cc1ccc(C2OC[C@@H]3OC(c4ccc(C)cc4)O[C@H]([C@H](O)CO)[C@@H]3O2)cc1 (stereo not given in full) | inactive | –
38 | O=c1cc[nH]cc1 | inactive | –
39 | Cc1ccc2n[nH]nc2c1 | inactive | –
40 | COc1cc(OC)nc(NC(=O)NS(=O)(=O)Nc2ccccc2C(=O)N(C)C)n1 | inactive | –
